Anthrax LF prot: blocks Bacillus anthracis lethal factor protease. P15917. multiplex microsphere protease cleavage assay, LF. inhibition, % at 10 µM. 360,000 compounds, 0.12% hits. AID 588501; further: plate controls were buffer without enzyme for full effect and enzyme alone for no effect
Autofluor counter: counter-screen for toxin protease inhibitors: compound fluorescence; compound autofluorescence counterscreen, microsphere flow cytometry; stronger effect = higher value; fluorescence intensity (concentration not given with the values); 360,000 compounds, 3.1% hits; AID 624483; in the data active means fluorescence intensity above about 16000; inconclusive means no clear call, values can overlap the other calls
BoNT-F LC inh: blocks Botulinum neurotoxin F light chain protease; inhibition, % at 10 µM; 360,000 compounds, 0.22% hits; Multiplex microsphere protease cleavage assay, flow cytometry; AID 588497; in the data active means inhibition above about 35%, passing the limit was not always enough; inconclusive means no clear call, values can overlap the other calls; further: plate controls were buffer without enzyme for full effect and enzyme alone for no effect
BoNT-A LC inh2: blocks Botulinum neurotoxin A light chain protease; multiplex microsphere protease substrate cleavage, flow cytometry; inhibition, % at 10 µM; 360,000 compounds, 0.17% hits; AID 588499; further: plate controls were buffer without enzyme for full effect and enzyme alone for no effect
MazEF act: MazEF (E. coli) toxin RNase activation; activation, % at 20 µM; FAM/BHQ RNA-DNA oligo cleavage fluorescence, 5 h; P0AE70; 350,000 compounds, 0.32% hits; in the data active means activation above about 50%
Target sequence (P0AE70 whole entry, looked up): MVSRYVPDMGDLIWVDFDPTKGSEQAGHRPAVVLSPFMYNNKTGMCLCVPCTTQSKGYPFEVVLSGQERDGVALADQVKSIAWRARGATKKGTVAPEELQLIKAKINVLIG
An asterisk follows results filed as active; ? = inconclusive; . = no result given. Most compounds without a hit are left out; they make up all but 3.7% or so of the library. Unless noted, no stated cut-off is given here; in the data, active means inhibition above about 30%; inconclusive means no clear call, values can overlap the other calls; inactive means below that.

SMILES	Anthrax LF prot	Autofluor counter	BoNT-F LC inh	BoNT-A LC inh2	MazEF act
CCN(CC(=O)NCc1cccs1)C(=O)c1ccc(NS(=O)(=O)c2ccc(C(C)=O)cc2)cc1	4	5462	-5	2	8
Clc1ccc(-n2ncc3c(NCc4ccccn4)ncnc32)cc1	-21	19639*	10	7	-6
O=C(N/C(=C/c1ccc(F)cc1)C(=O)N1CCOCC1)c1ccccc1	?	30895*	?	?	3
O=c1c2ccccc2nc(-c2ccoc2)n1-c1ccccc1Cl	-2	22805*	2	1	-19
CC(C)CCNC(=O)CSc1nc2ccccc2c(=O)[nH]1	-4	17172*	-6	-3	7
COc1ccc(CNC(=O)C(c2cccs2)N(C(=O)c2csnn2)C2CC2)cc1 (centres undefined)	-2	24268*	-3	-2	5
CCc1nnc(NC(=O)c2ccc(NC(=O)C(C)C)cc2)s1	-6	4198	3	0	6
CCc1ccccc1Nc1nc(N)nc(COC(=O)c2cccn2C)n1	0	21076*	-5	-1	-3
COc1ccc(S(N)(=O)=O)cc1C(=O)NNC(=O)c1cccc(S(=O)(=O)N2CCOCC2)c1	-1	6016	0	-3	0
O=C(CC1COc2ccccc2O1)NC1CCCCC1 (centres undefined)	0	2415	-5	-1	4
CCCNC(=O)C1(C)CCN1C(=O)C/C=C/c1ccccc1 (centres undefined)	6	2805	7	0	.
O=C(CN(Cc1ccccc1)S(=O)(=O)c1ccc(Br)cc1)NCc1ccco1	-7	23735*	-9	-5	-3
COC(=O)C=C1CCC2C3CC(F)C4(O)CC(=O)CCC4(C)C3C(=O)CC12C (centres undefined)	-2	3635	-4	0	3
c1ccc(-c2nc(NCc3cccnc3)c3ccccc3n2)cc1	2	8068	12	1	1
CCN(CC)CC(=O)Nc1cc(N(C)C)nc2ccccc12	-8	?	?	2	14
CN1OC[C@@H]2CN(S(=O)(=O)c3cc(Cl)cc(Cl)c3)[C@H](c3ccc(-c4ccc(C#N)cc4)cc3)C[C@@H]21	-1	5820	-4	1	.
Cc1ccc(CS(=O)(=O)CCC(=O)NCCN(C)Cc2ccccc2)cc1	-1	23874*	-1	0	3
C[C@H](NC(=O)c1ncn(Cc2ccccc2)c1C(=O)N[C@@H](C)c1ccccc1)c1ccccc1	-4	2856	2	1	-2
O=C(CN1CCN(c2nc(-c3ccc(F)cc3)cs2)CC1)NCc1ccc2c(c1)OCO2	-2	23682*	-2	0	-12
c1coc(-c2nnc(-c3ccco3)nn2)c1	0	6124	0	0	-21
Nc1nc(-c2cccnc2)nn1C(=O)COc1ccccc1	-2	24503*	-6	-2	7
COC(=O)c1ccc(CSc2nc3scc(-c4cccs4)c3c(=O)[nH]2)o1	1	20323*	4	?	4
Cc1ccc(-c2cn3cccnc3n2)cc1NC(=O)c1ccc(Br)o1	-5	17184*	-6	-3	4
CC(C)(C(=O)c1ccccc1)/[N+]([O-])=C/c1ccccc1	-1	23931*	0	-1	2
Cc1nn(C)c(C)c1/C=N/NC(=O)C(C)(C)Oc1ccc(Cl)cc1	-5	24501*	-2	?	-2
SMILES	Anthrax LF prot	Autofluor counter	BoNT-F LC inh	BoNT-A LC inh2	MazEF act
O=C(COc1ccccc1F)NNC(=O)Cc1ccc(S(=O)(=O)N2CCOCC2)s1	-2	?	?	0	-1
CCCN1C(=O)/C(=C2\SC(N3CCCCC3)=NC2=O)c2ccccc21	-4	3963	?	0	6
COc1ccc(OCCNc2cc(Cl)ccc2[N+](=O)[O-])cc1	-5	12087	-15	-2	147*
O=C(NC1CCCCC1)C(c1ccco1)N(C(=O)c1csnn1)C1CCCC1 (centres undefined)	3	22986*	4	1	0
COC(=O)c1[nH]c(C)c(/C(O)=C2\C(=O)C(=O)N(CCN(C)C)C2c2cccc(OC)c2OC)c1C (centres undefined)	-1	9911	0	0	2
O=CN(/C=C1\Sc2ccccc2C1=O)Cc1ccccc1	1	22692*	3	2	-22
Cc1ccc(S(=O)(=O)N2CCN(C(=O)COC(=O)COc3ccccc3)CC2)cc1	-1	20093*	2	0	5
CSc1ccc(/C=c2\s/c(=C\C(=O)C(C)(C)C)n(CC(=O)NCCC3=CCCCC3)c2=O)cc1	5	2691	5	9	-24
c1csc(-c2nnc(-c3ccc(N4CCOCC4)cc3)o2)c1	-2	20353*	2	1	2
COC(=O)c1ccc2nc(C)c(C)nc2c1	-2	20620*	0	?	-7
Cc1cc(C=C2C(=O)c3ccccc3C2=O)c(C)n1-c1ccc(Cl)cc1	5	20919*	1	2	-267
O=C(NCc1cccnc1)c1cc(C2CCCCN2C(=O)c2cccs2)on1 (centres undefined)	-1	3921	-7	-1	.
COc1cccc(CNC(=O)Cn2ncn3cccc3c2=O)c1OC	0	5848	-6	-1	71*
CCCCN(C(=O)c1cccc(S(=O)(=O)N2CC(C)OC(C)C2)c1)c1c(N)n(CC(C)C)c(=O)[nH]c1=O (centres undefined)	-4	6264	0	-2	-1
CCN1CCN(c2ccc(Nc3ccnc4ccccc34)cc2)CC1	-7	6166	-18	3	30
Cc1ccccc1CNC(=O)C(=O)NCCC1CCCCN1S(=O)(=O)c1cccs1 (centres undefined)	0	?	-2	-1	-5
CC(=O)OCCOc1nc(NC(C)C)nc(NC(C)C)n1	1	8121	-5	-1	0
COc1cc2ccccc2cc1C(=O)OCc1nc2ccsc2c(=O)[nH]1	0	4143	5	0	20
O=[N+]([O-])c1ccc2c(c1)N([O-])C1(CCCCC1)[N+]2=O	.	.	.	.	5
Nc1nc(Br)c2c(F)cccc2c1-c1ccccc1	1	21859*	-5	-4	32
CCSc1nnc(-c2ccc(S(=O)(=O)NCc3cccs3)cc2)o1	-2	20964*	-4	-1	-7
CCn1c(SCC(=O)NCc2ccco2)nnc1C(C)C	-1	4592	-22	-1	-2
CCOc1ccc(N(Cc2cc3ccc(C)cc3[nH]c2=O)S(C)(=O)=O)cc1	-1	22539*	3	2	-1
Cn1c(SCc2nc(-c3ccc(Cl)cc3)no2)nnc1-c1ccccc1	-3	20554*	-5	-1	-19
COc1ccc(OCCC(=O)Nc2ccc(S(N)(=O)=O)cc2)cc1	-10	3202	-22	-6	7
CC(=O)c1c(C(C)=O)c(C)n(-c2ccc(C)c(NC(=O)c3ccccc3Cl)c2)c1C	-4	16183*	0	0	1
COc1ccccc1Cc1noc(C(C)(C)NC(=O)c2ccccc2)n1	-2	17677*	-5	-4	-5
Cc1ccc2nc(N3CCN(C(=O)c4ccc(F)cc4)CC3)c(C#N)cc2c1	0	4690	0	5	2
COc1cc([N+](=O)[O-])ccc1-c1ccc(/C=N\n2cnnc2)o1	-2	4009	-2	13	154*
